SMILES strings stand for the structures. Calls of active or inactive are those of the source. The calls were made as follows: active = hit-call score of the fitted dose curve at least 0.9, where 1 is the maximum; inactive = score below 0.9.

Read-out in the first assay: adenosine kinase (ADK) gene, ADK (gene 132)
Description: LTEA_HepaRG_ADK: Life Technologies and Expression Analysis (LTEA) Assay for adenosine kinase (ADK) gene using HepaRG (AID 2283471). The settings on record: mRNA level, 48 h; actives raise or lower the signal. Put shortly: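 Following 48 h exposure of HepaRG cells in 0.5% DMSO (top concentration 100 uM, duplicate wells), ADK mRNA induction or suppression was measured by qRT-PCR, normalised to ACTB/GAPDH/POLR2A, and fitted bidirectionally relative to vehicle.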
For `Brc1ccc(Oc2ccccc2)cc1`, the molecule was classed as inactive.
Take `Oc1ccc2ccc3cccc4ccc1c2c34`: the molecule was classed as inactive.
On the same count and under the same terms, the same measure for `CNC(=O)Oc1cccc2c1OC(C)(C)C2`: “inactive”; for `Nc1ccc([N+](=O)[O-])cc1`: “inactive”.
For the molecule `CN(C)[C@@H]1C(=O)C(C(N)=O)=C(O)[C@@]2(O)C(=O)C3=C(O)c4c(O)cccc4[C@@](C)(O)[C@H]3C[C@@H]12`, the result was inactive.
With `c1ccc(NNc2ccccc2)cc1`, the molecule was classed as inactive.
For `C1=Cc2cccc3cccc1c23`, the result was inactive.
Consider `CC(C)COC(=O)c1ccccc1C(=O)OCC(C)C`, for which the call was inactive.
Turning to `C[C@]12C=CC3=C4CCC(=O)C=C4CC[C@H]3[C@@H]1CC[C@@H]2O`, the AC50 is 68.2 µM (active).
With `COC(=O)c1ccccc1N`, the outcome was inactive.
For the molecule `CC(C)(C)OOC(=O)c1ccccc1`, the molecule was called inactive.
Still for that read-out and setting: the same measure for `CCCCC(CC)COC(=O)c1ccc(C(=O)OCC(CC)CCCC)c(C(=O)OCC(CC)CCCC)c1` (centres undefined): “inactive”; for `CCC[CH2][Sn]([Cl])([CH2]CCC)[CH2]CCC`: “inactive”; for `[Cl-].[Cl-].[Hg+2]`: “inactive”.
With `Cc1ccc(N)c(N)c1`, the molecule was classed as inactive.
On to `CC(O)CCO` (centres undefined), for which the call was inactive.
With `Cc1ccc(N=C=O)cc1N=C=O`, the molecule was called inactive.
On to `O=[N+]([O-])C(Br)(CO)CO`, for which the result was inactive.
On to `CCN(CC)N=O`, for which the molecule was called inactive.
As for `Clc1ccc(C(c2ccc(Cl)cc2)C(Cl)Cl)cc1`, the result was inactive.
With `CC(C)(O)c1cnn2c(-c3ccc(F)c(-c4c(F)cccc4C#N)c3)cnc2n1`, the call was inactive.
On to `OCCCBr`, for which the molecule was classed as inactive.
In the case of `Nc1ccc(N=Nc2ccccc2)cc1`, the half-maximal activity concentration (AC50) is 10.7 µM (active).
As for `ClC1=C(Cl)[C@]2(Cl)[C@H]3[C@H]([C@@H]4C=C[C@H]3C4)[C@@]1(Cl)C2(Cl)Cl`, the result was inactive.
Still for that read-out and setting: the same measure for `Nc1ccc(Cl)cc1N`: “inactive”; for `[As]#[In]`: “inactive”; for `CO[C@@H]1[C@H](OC(=O)NC(=O)CCl)CC[C@]2(CO2)[C@H]1[C@@]1(C)O[C@@H]1CC=C(C)C`: “inactive”.
Take `CCCCCOC(=O)c1ccccc1C(=O)OCCCCC`: the result was inactive.

Read-out in a further assay: Alpha-fetoprotein (AFP) gene, AFP (gene 174)
Kind of assay: LTEA_HepaRG_AFP: Life Technologies and Expression Analysis (LTEA) Assay for Alpha-fetoprotein (AFP) gene using HepaRG (AID 2283472). To be noted: mRNA level, 48 h; actives raise or lower the signal. Summed up:
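Human HepaRG cells plated 48 h, then switched to serum-free induction medium and exposed in duplicate for 48 h to 8-point half-log series from 100 uM in 0.5% DMSO. AFP mRNA by qRT-PCR, normalized to ACTB, GAPDH, POLR2A; bidirectional fit versus DMSO.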
For the molecule `Brc1ccc(Oc2ccccc2)cc1`, the call was inactive.
In the case of `Oc1ccc2ccc3cccc4ccc1c2c34`, the molecule was called inactive.
Turning to `CNC(=O)Oc1cccc2c1OC(C)(C)C2`, the AC50 is 9.92 µM (active).
For the molecule `Nc1ccc([N+](=O)[O-])cc1`, the molecule was classed as inactive.
On to `CN(C)[C@@H]1C(=O)C(C(N)=O)=C(O)[C@@]2(O)C(=O)C3=C(O)c4c(O)cccc4[C@@](C)(O)[C@H]3C[C@@H]12`, for which the molecule was classed as inactive.
As for `c1ccc(NNc2ccccc2)cc1`, the outcome was inactive.
`C1=Cc2cccc3cccc1c23`: the molecule was called inactive.
In the case of `CC(C)COC(=O)c1ccccc1C(=O)OCC(C)C`, the call was inactive.
Consider `C[C@]12C=CC3=C4CCC(=O)C=C4CC[C@H]3[C@@H]1CC[C@@H]2O`, for which the concentration at half-maximal activity (AC50) was 50 µM (active).
For the molecule `COC(=O)c1ccccc1N`, the call was inactive.
As for `CC(C)(C)OOC(=O)c1ccccc1`, the result was inactive.
For the molecule `CCCCC(CC)COC(=O)c1ccc(C(=O)OCC(CC)CCCC)c(C(=O)OCC(CC)CCCC)c1` (centres undefined), the molecule was called inactive.
For `CCC[CH2][Sn]([Cl])([CH2]CCC)[CH2]CCC`, the AC50 is 0.59 µM (active).
Consider `[Cl-].[Cl-].[Hg+2]`, for which the call was inactive.
For `Cc1ccc(N)c(N)c1`, the result was inactive.
Consider `CC(O)CCO` (centres undefined), for which the molecule was classed as inactive.
Consider `Cc1ccc(N=C=O)cc1N=C=O`, for which the AC50 is 50 µM (active).
For the molecule `O=[N+]([O-])C(Br)(CO)CO`, the call was inactive.
Regarding `CCN(CC)N=O`, the molecule was called inactive.
As for `Clc1ccc(C(c2ccc(Cl)cc2)C(Cl)Cl)cc1`, the AC50 is 14 µM (active).
For `CC(C)(O)c1cnn2c(-c3ccc(F)c(-c4c(F)cccc4C#N)c3)cnc2n1`, the AC50 was 12.7 µM (active).
Regarding `OCCCBr`, the molecule was classed as inactive.
`Nc1ccc(N=Nc2ccccc2)cc1`: the AC50 is 20.5 µM (active).
For `ClC1=C(Cl)[C@]2(Cl)[C@H]3[C@H]([C@@H]4C=C[C@H]3C4)[C@@]1(Cl)C2(Cl)Cl`, the AC50 was 50 µM (active).
Take `Nc1ccc(Cl)cc1N`: the AC50 was 22.5 µM (active).
Turning to `[As]#[In]`, the outcome was inactive.
Regarding `CO[C@@H]1[C@H](OC(=O)NC(=O)CCl)CC[C@]2(CO2)[C@H]1[C@@]1(C)O[C@@H]1CC=C(C)C`, the call was inactive.
For the molecule `CCCCCOC(=O)c1ccccc1C(=O)OCCCCC`, the molecule was classed as inactive.

Read-out in the next assay: BCL2L11 (gene 10018)
Description: LTEA_HepaRG_BCL2L11: Life Technologies and Expression Analysis (LTEA) Assay for Bcl-2 (BCL2L11) gene using HepaRG (AID 2283473). To be noted: mRNA level, 48 h; actives raise or lower the signal. Put shortly: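 Human hepatic HepaRG cultures are treated 48 h with test chemicals (maximum 100 uM, 0.5% DMSO vehicle). Expression of BCL2L11 is measured by qRT-PCR against ACTB, GAPDH and POLR2A, with activity in either direction scored relative to vehicle.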
For the molecule `Brc1ccc(Oc2ccccc2)cc1`, the molecule was called inactive.
For the molecule `Oc1ccc2ccc3cccc4ccc1c2c34`, the result was inactive.
On the same count and under the same terms, as for `CNC(=O)Oc1cccc2c1OC(C)(C)C2`, the entry is “inactive”; as for `Nc1ccc([N+](=O)[O-])cc1`, “inactive”.
Turning to `CN(C)[C@@H]1C(=O)C(C(N)=O)=C(O)[C@@]2(O)C(=O)C3=C(O)c4c(O)cccc4[C@@](C)(O)[C@H]3C[C@@H]12`, the result was inactive.
Regarding `c1ccc(NNc2ccccc2)cc1`, the outcome was inactive.
On the same count and under the same terms, the same measure for `C1=Cc2cccc3cccc1c23`: “inactive”.
As for `CC(C)COC(=O)c1ccccc1C(=O)OCC(C)C`, the call was inactive.
The same measure, in the same setting: as for `C[C@]12C=CC3=C4CCC(=O)C=C4CC[C@H]3[C@@H]1CC[C@@H]2O`, the entry is “inactive”.
On to `COC(=O)c1ccccc1N`, for which the molecule was classed as inactive.
Regarding `CC(C)(C)OOC(=O)c1ccccc1`, the molecule was classed as inactive.
With `CCCCC(CC)COC(=O)c1ccc(C(=O)OCC(CC)CCCC)c(C(=O)OCC(CC)CCCC)c1` (centres undefined), the result was inactive.
On to `CCC[CH2][Sn]([Cl])([CH2]CCC)[CH2]CCC`, for which the AC50 is 11.7 µM (active).
Turning to `[Cl-].[Cl-].[Hg+2]`, the molecule was called inactive.
Same read-out and setting: as for `Cc1ccc(N)c(N)c1`, the entry is “inactive”.
For the molecule `CC(O)CCO` (centres undefined), the molecule was classed as inactive.
Same read-out and setting: as for `Cc1ccc(N=C=O)cc1N=C=O`, the entry is “inactive”; as for `O=[N+]([O-])C(Br)(CO)CO`, “inactive”.
In the case of `CCN(CC)N=O`, the molecule was called inactive.
As for `Clc1ccc(C(c2ccc(Cl)cc2)C(Cl)Cl)cc1`, the call was inactive.
The same measure, in the same setting: as for `CC(C)(O)c1cnn2c(-c3ccc(F)c(-c4c(F)cccc4C#N)c3)cnc2n1`, the entry is “inactive”.
On to `OCCCBr`, for which the molecule was called inactive.
Take `Nc1ccc(N=Nc2ccccc2)cc1`: the half-maximal activity concentration (AC50) was 17.6 µM (active).
Regarding `ClC1=C(Cl)[C@]2(Cl)[C@H]3[C@H]([C@@H]4C=C[C@H]3C4)[C@@]1(Cl)C2(Cl)Cl`, the call was inactive.
As to `Nc1ccc(Cl)cc1N`, the AC50 was 18.9 µM (active).
For the molecule `[As]#[In]`, the outcome was inactive.
Consider `CO[C@@H]1[C@H](OC(=O)NC(=O)CCl)CC[C@]2(CO2)[C@H]1[C@@]1(C)O[C@@H]1CC=C(C)C`, for which the molecule was classed as inactive.
Still for that read-out and setting: the same measure for `CCCCCOC(=O)c1ccccc1C(=O)OCCCCC`: “inactive”.

Values taken from PubChem BioAssay (EPA / NIEHS).
